The text below walks through data of PubChem BioAssay AID1508600 (Functional Genomics Laboratory (NCATS/FGL), 2020).

About 3,700 (7%) of roughly 53,000 sequences were called active.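 Rule for the calls: active = gene knockdowns whose robust z-score for IL-1 alpha signal is at least 2 or at most -2, so actives lie on both sides; inactive = the rest.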 Shown is part of a subset that was picked to be rich in actives.

This assay in a line: Components of the Cytosolic LPS Sensing Pathway: Gene Identification via Genome-wide siRNA Screen.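 Note: robust z of the log signal after scaling to non-targeting control siRNA wells of the plate.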 To be noted: RAW264.7 macrophages, IL-1a HTRF, actives lie on both sides, screened at 100 nM (by protocol), cells primed 5 h with Pam3CSK4 first. A digest of the protocol:
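Supernatant IL-1a by HTRF from RAW264.7 cells primed with Pam3CSK4 (5 hours) and transfected with LipidA (24 hour) after 48h siRNA knockdown at 100 nM; cell viability checked with CellTiter-Glo.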
(In general: In TR-FRET formats the signal depends on donor and acceptor labels being close together.)
Take GGGAAUAUUUGGAUAACUUTT against Pak7: the z-score is 4.24 (active).
Under GGGCGGAGCAUUUUUCUUGTT against Ube2d2b stands 0.483 (inactive); under GCCCUCUUGUGAUUAAGCATT against Esr1, -0.959 (inactive); under GGAUUCCAUCUUUGUAUGATT against Cbr4, 0.689 (inactive).
As to GGGAUGCGGAGGUUUAAGATT against Dhx37, the z-score was 0.815 (inactive).
The same measure for GGUCAUACAUGUGAAGACATT against Tsr2: 2.01 (active); for GGUCUUAUUUUGAAGUGUUTT against Cybb: 0.013 (inactive); for GGGAACAGCAUGAAGGAAGTT against Krt78: 0.688 (inactive).
Under GCCAAGUGAUUGAAAAAACTT against Lnpk stands -0.423 (inactive).
The same measure for GGCUUCUUUAUGUUUCCUUTT against Usp48: -1.46 (inactive); for GGGAAUCGGACCAACUUACTT against Adssl1: 3.64 (active); for GGCAUACCGGAAACUUGCCTT against Dnajb13: -0.266 (inactive).
Consider GGAGCUGUUUCCAGUUCAGTT against Tomm40, for which the z-score was -1.12 (inactive).
Under GGCCAAGACCUCAGAGAUUTT against Apoa2 stands -1.39 (inactive); under GAAGUUCAAUGGAGAAGACTT against Arl2, -0.825 (inactive).
Under AGUGGGCUUCAAAUUUCCATT against Aym1 stands -0.551 (inactive); under GCGCAGAGAUUACCUUAAGTT against Gtf3a, -0.543 (inactive).
Under CGAUUGGUUGUUGUAGACATT against Abhd11 stands -2.56 (active).
As for GGAGACUAUUUCAUCUACUTT against Tnfsf15, the z-score was 0.347 (inactive).
GGAGAUGCCAGAGGUCAAATT against Gzmk: the z-score was 2.08 (active).
Under GGUAGGAAGCUAGAGAAAUTT against Synj2 stands 0.139 (inactive).
For CCCAAGAAGUUUUAUUCUGTT against Zbbx, the z-score was -0.221 (inactive).
The same measure for GGAGGAUGAUGAGGAGGAUTT against Ppp1r1b: 2.35 (active).
The same measure for CCUCAACCGGCAGUUCUUGTT against Uba2: -0.574 (inactive).
Under CGGAAUCAUACAUUGGUUCTT against Zfp217 stands 1.22 (inactive); under AUAAGGAUGUCCAUCUUGCTT against Olfr884, -1.17 (inactive).
Regarding GGCUUACCUGAACUUUCUGTT against Degs2, the z-score is -0.381 (inactive).
Under GGCACAACAUCAUCUGUCUTT against Psmd9 stands -2.05 (active); under CCAGCAUGCAUGAACGAGUTT against Carnmt1, 0.508 (inactive).
Regarding GGACAUAGAUCUACCUGAATT against Ctsb, the z-score is -1.48 (inactive).
